Inconclusive results are not listed. Activity calls are given as the source filed them. Calls come from the whole dose curve; as a rule, active = well fitted cell-killing curve with a large enough effect; inconclusive = small, poorly fitted or top-dose-only effect, or effect the other way; inactive = no such curve, though single readings can be large or run the other way.
Tested on: Tov-21-G
Test: Confirmatory qHTS for gynecologic anti-cancer compounds from libraries of approved drugs and bioactive compounds; note: nearly all actives have a fitted effect of over 55% in size
Conditions: gynecologic cancer cell panel viability, ATPlite luminescence, 48 h; series mostly up to 57.7 µM
How it was run: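 Cells (1,000/well) were plated, left 16 h at 37 C/5% CO2, then given compound at 11 concentrations (1:3) from 57.5 uM to 0.977 nM for 48 h. ATPlite luminescence after 15 min at room temperature gave IC50 values.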
Potency is the fitted concentration of half-maximal effect.

Structure (SMILES)	Potency
COc1cc2c(Oc3ccc(-c4cnc(Nc5ccc(F)cc5)n(C)c4=O)cc3F)ccnc2cc1OCCCN1CCOCC1	19.3 µM (active)
COc1cc2c(cc1-c1c(C)noc1C)ncc1[nH]c(=O)n(C(C)c3ccccn3)c12 (stereo unspecified)	6.85 µM (active)
CC(Oc1cc(-n2cnc3ccc(CN4CCN(C)CC4)cc32)sc1C(N)=O)c1ccccc1C(F)(F)F (stereo unspecified)	27.3 µM (active)
Cc1ccc(-n2[nH]c(C)c(N=Nc3cccc(-c4cccc(C(=O)O)c4)c3O)c2=O)cc1C	inactive
CC1(C)[C@@H](O)CC[C@]2(C)[C@H]3C(=O)C=C4[C@@H]5C[C@@](C)(C(=O)O)CC[C@]5(C)CC[C@@]4(C)[C@]3(C)CC[C@@H]12	inactive
CCC1C(=O)N(C)c2cnc(Nc3ccc(C(=O)NC4CCN(C)CC4)cc3OC)nc2N1C1CCCC1 (stereo unspecified)	1.93 µM (active)
Nc1nc(=S)c2[nH]cnc2[nH]1	inactive
CCCCc1nc2cc(/C=C/C(=O)NO)ccc2n1CCN(CC)CC	3.06 µM (active)
C[C@]12CCC(=O)C=C1CC[C@@H]1[C@@H]2[C@@H](O)C[C@@]2(C)[C@H]1CC[C@]2(O)C(=O)CO	inactive
CN1CCCC(n2nc(Cc3ccc(Cl)cc3)c3ccccc3c2=O)CC1 (stereo unspecified)	30.6 µM (active)
Cc1cnc(Nc2ccc(CN3CCOCC3)cc2)nc1Nc1cccc(S(=O)(=O)NC(C)(C)C)c1	0.243 µM (active)
OCCNC1CCCc2c1[nH]c1ccc(-c3ccccc3)cc21 (stereo unspecified)	27.3 µM (active)
CCn1c(-c2nonc2N)nc2c(C#CC(C)(C)O)ncc(OCC3CCCNC3)c21 (stereo unspecified)	0.0306 µM (active)
CC(=O)c1cnc2ccc(-c3cc(Cl)c(O)c(Cl)c3)nc2c1NC1CCC(CN(C)C)CC1 (stereo unspecified)	0.559 µM (active)
O=C1c2c(O)ccc(O)c2C(=O)c2c(NCCNCCO)ccc(NCCNCCO)c21	4.32 µM (active)
COc1ccc(-c2cc3nccn3c(Nc3ncccc3C(N)=O)n2)cc1OC	4.85 µM (active)

Structure (SMILES)	Potency
Cc1cc(C2CCCCC2)n(O)c(=O)c1	17.7 µM (active)
CC[C@@]1(O)C(=O)OCc2c1cc1n(c2=O)Cc2cc3c(CN(C)C)c(O)ccc3nc2-1	5.44 µM (active)
COc1cc(-c2nn(C3CCC(N4CCN(C(C)=O)CC4)CC3)c3ncnc(N)c23)ccc1NC(=O)c1cc2ccccc2n1C (stereo unspecified)	1.09 µM (active)
CNC(=O)CN1CCC(Oc2cc3c(Nc4cccc(Cl)c4F)ncnc3cc2OC)CC1	7.69 µM (active)
CCN(CC)CCNC(=O)c1c(C)[nH]c(/C=C2\C(=O)Nc3ccc(F)cc32)c1C	11.2 µM (active)
O=C(CCCCCCC(=O)Nc1ccccc1)NO	4.85 µM (active)
CCCCc1oc2ccccc2c1C(=O)c1cc(I)c(OCCN(CC)CC)c(I)c1	56.2 µM (active)
CNC(=O)c1nn(C)c2c1C(C)(C)Cc1cnc(Nc3ccc(N4CCN(C)CC4)cc3)nc1-2	0.122 µM (active)
O=C1NC(=O)C(c2cnc3ccccn23)=C1c1cn2c3c(cccc13)CN(C(=O)N1CCOCC1)CC2	0.544 µM (active)
COC(C)(C)CCn1nc(Nc2c(C)cccc2C)c2cnc(Nc3ccc(OCCN4CCCC4)c(F)c3)nc21	1.37 µM (active)
CCc1c2c(nc3ccc(OC(=O)N4CCC(N5CCCCC5)CC4)cc13)-c1cc3c(c(=O)n1C2)COC(=O)[C@]3(O)CC	21.7 µM (active)
Cc1ccc(C(=O)Nc2ccc(CN3CCN(C)CC3)c(C(F)(F)F)c2)cc1C#Cc1cnc2cccnn12	1.22 µM (active)
CNC(=O)c1ccccc1Sc1ccc2c(/C=C/c3ccccn3)n[nH]c2c1	10.9 µM (active)
C=CC(=O)Nc1cccc(Oc2nc(Nc3ccc(N4CCN(C)CC4)cc3)ncc2Cl)c1	3.85 µM (active)
CC(C)Nc1cc(-c2c[nH]c(C(=O)N[C@H](CO)c3cccc(Cl)c3)c2)c(Cl)cn1	24.3 µM (active)
